Calls of active or inactive are those of the source. How the calls were made is not given here.
These compounds were tested on Aerobactin synthetase IucA (Klebsiella pneumoniae, hypervirulent) (assay: IucA enzyme inhibition, biochemical, LOPAC library, absorbance readout (AID 1346212;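 further: 100% = no compound wells and 0% = no enzyme wells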)). Conditions: IucA enzyme assay, absorbance (OD) readout; active compounds read low;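 tested at 8 µM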.
For `CO[C@@]1(NC(=O)CSCC#N)C(=O)N2C(C(=O)O)=C(CSc3nnnn3C)CS[C@@H]21`, the remaining activity was 118% (inactive).
For `O=C1NC(=O)c2cc(Nc3ccccc3)c(Nc3ccccc3)cc21`, the remaining activity was 113% (inactive).
For `Cn1ccnc1`, the remaining activity was 101% (inactive).
With `O=c1onc2n1-c1cc(Br)ccc1OC2` the remaining activity was 105% (inactive).
With `CSC(N)=NCCC[C@H](N)C(=O)O` the remaining activity was 123% (inactive).
In the case of `CN(C)CC[C@@H](c1ccc(Br)cc1)c1ccccn1`, the remaining activity is reported as 88.6% (inactive).
With `CN=c1nc(-c2ccccc2)n(-c2ccccc2)s1` the remaining activity was 109% (inactive).
For `NC(=S)NCCCC(N)C(=O)O` (stereo not given), the remaining activity was 102% (inactive).
For `Cc1cnc(C(=O)NCCc2ccc(S(=O)(=O)NC(=O)NC3CCCCC3)cc2)cn1`, the remaining activity was 81% (inactive).
In the case of `Nc1ncnc2c1nc(Br)n2C1OC2COP(=O)(O)O[C@@H]2C1O` (stereo not given in full), the remaining activity is reported as 113% (inactive).
With `CCCCCCCCCCCCCCCC(=O)NCCO` the remaining activity was 118% (inactive).
`NC1CONC1=O` (stereo not given) was tested, and the remaining activity was 120% (inactive).
With `Oc1ccc(-c2nc(-c3ccc(F)cc3)c(-c3ccncc3)[nH]2)cc1` the remaining activity was 119% (inactive).
For `N#Cc1cc2nc(O)c(O)nc2cc1[N+](=O)[O-]`, the remaining activity was 86.8% (inactive).
With `CC1(C)CCC2=C(O1)c1ccccc1C(=O)C2=O` the remaining activity was 113% (inactive).
In the case of `O=C1N(c2ccccc2)c2ccccc2C1(Cc1ccncc1)Cc1ccncc1`, the remaining activity is reported as 114% (inactive).
For `COC(=O)[C@@H](N)Cc1ccc(O)c(O)c1`, the remaining activity was 107% (inactive).
`O=C(O)C1CCNCC1` was tested, and the remaining activity was 111% (inactive).
In the case of `CC(/C=C/c1cccc(Oc2ccc(F)cc2)c1)N(O)C(N)=O` (stereo not given), the remaining activity is reported as 99.1% (inactive).
In the case of `OC[C@H]1O[C@@H](n2cnc3c(NC4CCCCC4)ncnc32)[C@H](O)[C@@H]1O`, the remaining activity is reported as 93.2% (inactive).
For `CCN1CCc2nc(N)oc2CC1`, the remaining activity was 119% (inactive).
`C[C@@H]1C(=O)NC2=Nc3cccc(Cl)c3CN21` was tested, and the remaining activity was 121% (inactive).
With `CN(C)CC/C=C1\c2ccccc2COc2ccccc21` the remaining activity was 121% (inactive).
With `C[C@@H]1O[C@@H](O[C@H]2C[C@@H](O)[C@]3(CO)[C@H]4[C@H](O)C[C@]5(C)[C@@H](C6COC(=O)C6)CC[C@]5(O)[C@@H]4CC[C@]3(O)C2)[C@H](O)[C@H](O)[C@H]1O` (stereo not given in full) the remaining activity was 97.8% (inactive).
With `COc1ccc(NC(=O)c2ccc(-c3ccc(-c4noc(C)n4)cc3C)cc2)cc1N1CCN(C)CC1` the remaining activity was 112% (inactive).
`CC[C@H](C)C(=O)O[C@H]1CCC=C2C=C[C@H](C)[C@H](CC[C@@H]3C[C@@H](O)CC(=O)O3)[C@H]21` was tested, and the remaining activity was 118% (inactive).
`O=C(O)CNC(=O)C(CS)Cc1ccccc1` (stereo not given) was tested, and the remaining activity was 119% (inactive).
With `NCCNC(=O)c1ncsc1-c1cccc(F)c1` the remaining activity was 88.1% (inactive).
For `O=c1[nH]c(=O)c2nc3ccccc3nc2[nH]1`, the remaining activity was 114% (inactive).
For `CCCc1c(-c2ccc(O)cc2)nn(-c2ccc(O)cc2)c1-c1ccc(O)cc1`, the remaining activity was 102% (inactive).
With `CC(=O)O[C@H]1Cc2ccccc2N(C(N)=O)c2ccccc21` the remaining activity was 85% (inactive).
For `CCCC(=O)NCCc1c2n(c3ccc(OC)cc13)Cc1ccccc1-2`, the remaining activity was 89.8% (inactive).
In the case of `CN1CCN(c2nc3cc(C(F)(F)F)ccc3n3cccc23)CC1`, the remaining activity is reported as 94.3% (inactive).
In the case of `CN1Cc2sccc2C(c2ccc(O)c(O)c2)C1` (stereo not given), the remaining activity is reported as 120% (inactive).
In the case of `OC[C@H]1O[C@H]([S-])[C@H](O)[C@@H](O)[C@@H]1O.[Au+]`, the remaining activity is reported as 66.7% (active).
`O=C(O)C1=CCNCC1` was tested, and the remaining activity was 95.2% (inactive).
`C[N+](C)(C)CCCCCCCCCC[N+](C)(C)C` was tested, and the remaining activity was 91.8% (inactive).
For `Oc1ccc(Cn2cc[nH]c2=S)cc1`, the remaining activity was 102% (inactive).
In the case of `Nn1nnc2ccccc21`, the remaining activity is reported as 115% (inactive).
For `COc1cc(CC(=O)O)ccc1O`, the remaining activity was 83.1% (inactive).
